Experimental data published in PubChem BioAssay (NCI).
About 79,000 compounds went through this panel and 15% of them were active in at least one assay; those are over-represented in the sample as a whole. Calls of active or inactive are those of the source. Rule as the data show it: active = growth inhibition above about 70%; inactive = the rest.

What was measured:
[1] = NCI Yeast Anticancer Drug Screen. Data for the wt2 strain (AID 169);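 also: 0% = growth of vehicle-treated yeast cultures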; details: S. cerevisiae wt2 strain growth inhibition, active compounds read high
Outline: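 Yeast cells were exposed to test compounds, and growth inhibition was measured relative to vehicle-treated controls.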

[2] = NCI Yeast Anticancer Drug Screen. Data for the mlh1 strain (AID 171);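 also: 0% = growth of vehicle-treated control cultures of the same strain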; details: S. cerevisiae mlh1 strain growth inhibition, active compounds read high
Outline: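 Yeast carrying a defined genetic alteration in DNA damage repair or cell cycle control were exposed to test compounds. Growth inhibition was measured relative to vehicle-treated controls.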

[3] = NCI Yeast Anticancer Drug Screen. Data for the sgs1 strain (AID 173);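 also: 0% = growth of vehicle-only control cultures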; details: S. cerevisiae sgs1 mutant, active compounds read high
Outline: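 Yeast mutant strains carrying defined defects in DNA damage repair or cell cycle control were exposed to test compounds. Growth inhibition was scored against vehicle-treated controls.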

[4] = NCI Yeast Anticancer Drug Screen. Data for the mlh1 rad18 strain (AID 175); details: S. cerevisiae mlh1 rad18 strain growth inhibition, active compounds read high
Outline: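 Growth inhibition of the yeast strain was measured after compound exposure and expressed relative to vehicle-treated controls. The strain carries defined defects in DNA damage repair.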

[5] = NCI Yeast Anticancer Drug Screen. Data for the rad18 strain (AID 177); details: S. cerevisiae rad18 mutant growth inhibition, active compounds read high
Outline: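 Yeast carrying a defined DNA damage repair alteration were exposed to compounds. Growth inhibition was expressed relative to vehicle-treated controls.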

[6] = NCI Yeast Anticancer Drug Screen. Data for the rad52 strain (AID 147);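 also: 0% = growth of vehicle-treated control cultures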; details: S. cerevisiae rad52 mutant growth inhibition, active compounds read high
Outline: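 Yeast strain carrying a DNA damage repair alteration was exposed to test compounds. Growth inhibition was measured relative to vehicle-treated controls.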

[7] = NCI Yeast Anticancer Drug Screen. Data for the wt1 strain (AID 149);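 also: 0% = growth of vehicle-treated wt1 cultures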; details: S. cerevisiae wt1 strain (SPY 50644) growth inhibition, active compounds read high
Outline: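 wt1 strain grown with compound or vehicle; inhibition taken from the growth difference.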

[8] = NCI Yeast Anticancer Drug Screen. Data for the rad50EPP+ strain (AID 151);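 also: 0% = growth of vehicle-treated control cultures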; details: S. cerevisiae rad50 mutant strain, active compounds read high
Outline: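 Yeast strain carrying rad50 alteration (rad50EPP+) exposed to compounds; growth inhibition measured relative to vehicle-treated controls.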

[9] = NCI Yeast Anticancer Drug Screen. Data for the mgt1 strain (AID 153); details: S. cerevisiae mgt1 mutant growth inhibition, active compounds read high
Outline: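 Yeast mgt1 strain (DNA repair/cell-cycle alteration panel) exposed to compounds; growth inhibition measured relative to vehicle-treated controls.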

[10] = NCI Yeast Anticancer Drug Screen. Data for the rad50 strain (AID 155);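 also: 0% = growth of vehicle-only cultures of the same strain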; details: S. cerevisiae rad50 strain growth inhibition, active compounds read high
Outline: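 DNA repair mutant yeast, compound exposure, growth read-out; inhibition is taken relative to vehicle.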

[11] = NCI Yeast Anticancer Drug Screen. Data for the mec2-1 strain (AID 157); details: S. cerevisiae mec2-1 strain, active compounds read high
Outline: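 mec2-1 yeast strain, carrying an alteration in DNA damage repair or cell cycle control, was exposed to compounds; growth inhibition was measured relative to vehicle-treated controls.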

[12] = NCI Yeast Anticancer Drug Screen. Data for the rad14 strain (AID 159);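 also: 0% = growth of vehicle-treated control cultures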; details: S. cerevisiae rad14 strain growth inhibition, active compounds read high
Outline: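 DNA repair-defective yeast, compound-exposed; % growth inhibition derived by comparison with vehicle-treated controls.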

[13] = NCI Yeast Anticancer Drug Screen. Data for the sgs1 mgt1 strain (AID 161);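 also: 0% = growth of cultures given vehicle only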; details: S. cerevisiae sgs1 mgt1 strain, active compounds read high
Outline: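 Percent growth inhibition was derived by comparing compound-exposed mutant yeast with vehicle-exposed cultures. The strain carries alterations in DNA damage repair.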

[14] = NCI Yeast Anticancer Drug Screen. Data for the CLN2oe strain (AID 163);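 also: 0% = growth of vehicle-only control cultures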; details: S. cerevisiae CLN2oe strain, active compounds read high
Outline: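 Yeast cells carrying a defined cell-cycle control alteration were exposed to test compounds. Growth inhibition was scored against vehicle-treated control cultures.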

[15] = NCI Yeast Anticancer Drug Screen. Data for the cln2 rad14 strain (AID 165);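 also: 0% = growth equal to vehicle treated cultures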; details: S. cerevisiae cln2 rad14 strain, active compounds read high
Outline: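 Yeast carrying cln2 and rad14 alterations (cell cycle control and DNA damage repair) were exposed to compounds. Growth inhibition was measured against vehicle-treated controls.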

[16] = NCI Yeast Anticancer Drug Screen. Data for the bub3 strain (AID 167); details: S. cerevisiae bub3 mutant strain, active compounds read high
Outline: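 In this screen, a yeast mutant lacking normal mitotic checkpoint function is challenged with compound. Relative growth versus vehicle gives the inhibition value.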

[17] = at 5.0 µM (retest, dose inferred, filed as 0.5)
[18] = at 50.0 µM (retest, dose inferred, filed as 5.0)

Measured: growth inhibition

C[n+]1c(-c2ccc(/C=N/NC(=O)c3ccc(C(=O)N/N=C/c4ccc(-c5cn6ccccc6[n+]5C)cc4)cc3)cc2)cn2ccccc21
active: [1]; at 33.0 µM 88% | [1]; at 100.0 µM 82% | [2]; at 100.0 µM 84% | [3]; at 33.0 µM 74% | [3]; at 100.0 µM 81% | [4]; [18] 96% | [4]; at 50.0 µM 92% | [5]; at 100.0 µM 70%
inactive: [1]; at 1.2 µM 13% | [1]; at 3.7 µM 27% | [1]; at 11.0 µM 63% | [2]; at 1.2 µM 3% | [2]; at 3.7 µM 11% | [2]; at 11.0 µM 37% | [2]; at 33.0 µM 69% | [3]; at 1.2 µM 11% | [3]; at 3.7 µM 22% | [3]; at 11.0 µM 44% | [4]; [17] 50% | [5]; at 1.2 µM 10% | [5]; at 3.7 µM 17% | [5]; at 11.0 µM 55% | [5]; at 33.0 µM 55%

COc1cc(C(=O)C=O)cc(OC)c1OC
active: [6]; at 100.0 µM 86% | [9]; at 100.0 µM 94% | [10]; at 100.0 µM 91% | [11]; at 100.0 µM 90% | [12]; at 100.0 µM 95% | [13]; at 50.0 µM 73% | [14]; at 100.0 µM 85% | [16]; at 100.0 µM 87% | [1]; at 100.0 µM 88% | [2]; at 100.0 µM 88% | [3]; at 100.0 µM 97% | [5]; at 100.0 µM 91%
inactive: [6]; at 1.2 µM 1% | [6]; at 3.7 µM 3% | [6]; at 11.0 µM 1% | [6]; at 33.0 µM 0% | [7]; at 1.2 µM -3% | [7]; at 3.7 µM -4% | [7]; at 11.0 µM -7% | [7]; at 33.0 µM -5% | [7]; at 100.0 µM 61% | [8]; at 1.2 µM 1% | [8]; at 3.7 µM 5% | [8]; at 11.0 µM 6% | [8]; at 33.0 µM 16% | [8]; at 100.0 µM 58% | [9]; at 1.2 µM 1% | [9]; at 3.7 µM -3% | [9]; at 11.0 µM -4% | [9]; at 33.0 µM 14% | [10]; at 1.2 µM 0% | [10]; at 3.7 µM -5% | [10]; [17] -156% | [10]; at 11.0 µM 9% | [10]; at 33.0 µM 19% | [10]; [18] 44% | [10]; at 50.0 µM 44.3% | [11]; at 1.2 µM 1% | [11]; at 3.7 µM -1% | [11]; [17] -53% | [11]; at 11.0 µM 6% | [11]; at 33.0 µM -4% | [11]; [18] 3% | [11]; at 50.0 µM 57% | [12]; at 1.2 µM -3% | [12]; at 3.7 µM -7% | [12]; at 11.0 µM -5% | [12]; at 33.0 µM 9% | [13]; [17] -67% | [13]; [18] 60% | [14]; at 1.2 µM 0% | [14]; at 3.7 µM -5% | [14]; at 11.0 µM -7% | [14]; at 33.0 µM 6% | [15]; [17] -65% | [15]; [18] 8% | [15]; at 50.0 µM 37.5% | [16]; at 1.2 µM -6% | [16]; at 3.7 µM -6% | [16]; [17] -66% | [16]; at 11.0 µM -8% | [16]; at 33.0 µM -8% | [16]; [18] 33% | [16]; at 50.0 µM 31.9% | [1]; at 1.2 µM 2% | [1]; at 3.7 µM 1% | [1]; at 11.0 µM 0% | [1]; at 33.0 µM 0% | [2]; at 1.2 µM 9% | [2]; at 3.7 µM -3% | [2]; at 11.0 µM -6% | [2]; at 33.0 µM -8% | [3]; at 1.2 µM 1% | [3]; at 3.7 µM 4% | [3]; at 11.0 µM 3% | [3]; at 33.0 µM 31% | [4]; [17] -129% | [4]; [18] 52% | [4]; at 50.0 µM 67.4% | [5]; at 1.2 µM 0% | [5]; at 3.7 µM -2% | [5]; at 11.0 µM -2% | [5]; at 33.0 µM 5%
